± gives the standard deviation of the averaged measurements. In all, about 1,900 compounds were measured (“CD40L-induced NF-kB luciferase activity, plate-corrected, relative to DMSO (0) and IKK inhibitor VII (-100) controls”: median about 0.032, lowest 2% from about -26 on). For the sample, the lowest values were picked, then their nearest neighbours and some compounds at random.
Each compound was assayed on BL2-NFkB-Luc (assay: CD40L-induced NF-kB luciferase activity, plate-corrected, relative to DMSO (0) and IKK inhibitor VII (-100) controls (% normalized activity); higher = more NF-kB reporter activity (less inhibition)). Conditions: 9.4 µM; stimulus: tCD40L 64 ng/ml; 4.5 h.
Experimental: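 BL2 B cells with a stable NF-kB response-element luciferase reporter (BL2-NFkB-Luc), 384-well. Cells were pre-incubated with compound at 9.4 uM for 1 h at 37 C, then stimulated with 64 ng/ml trimerized CD40L for 4.5 h; luciferase was read with Steady-Glo. Signal was normalised per plate in Genedata (median DMSO neutral control = 0, median IKK inhibitor VII at 50 uM = -100) with Assay Median plate-pattern correction; duplicate plates.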

SMILES | CD40L-induced NF-kB luciferase activity
O=C1[C@@H]2[C@H](Cc3ccc(O)cc3)N[C@]3(C(=O)Nc4ccccc43)[C@@H]2C(=O)N1c1ccc(F)cc1 | -2.13 ± 3.5
COc1cccc(OC)c1C(=O)Nc1nc2ccc([N+](=O)[O-])cc2s1 | 3.34 ± 5.3
COc1ccc(/C=C\C(=O)c2c(O)ccc3c(C)cc(=O)oc23)cc1OC | -14 ± 3.3
COc1cccc(CN2CCN(C(=O)c3ccc(-c4ccccc4)cc3)CC2)c1 | -7.33 ± 1.1
O=C1c2ccccc2N2C(=O)c3ccccc3C2N1Cc1ccco1 (stereo not given) | -3.98 ± 15
O=C(c1ccc(F)cc1)[C@@H]1[C@@H](C(=O)c2ccccc2)[C@@]2(C(=O)Nc3ccccc32)[C@H]2c3ccccc3C=CN12 | 6.58 ± 1.4
O=C(NC(=S)N1CCCCC1)c1cccnc1 | -3.04 ± 2.8
O=C(CC1(O)C(=O)Nc2ccccc21)c1ccccc1O (stereo not given) | 1.73 ± 4.3
CC1(C)O[C@@H]2C[C@H]3[C@@H]4C[C@H](F)C5=CC(=O)C=C[C@]5(C)[C@@]4(F)[C@@H](O)C[C@]3(C)[C@]2(C(=O)CO)O1 | -23.7 ± 1.8
COc1cc2c(cc1OC)C(c1cc3ccccc3oc1=O)=NC(C)(C)C2 | -0.782 ± 0.12
COc1ccc(C2C3=C(OC(C)=O)c4ccccc4C3=Nc3c2c(=O)n(C)c(=O)n3C)cc1 (stereo not given) | 6.21 ± 0.2
CCCCCC(=O)O[C@]1(C(C)=O)CC[C@H]2[C@@H]3CCC4=CC(=O)CC[C@]4(C)[C@H]3CC[C@@]21C | -8.91 ± 0.8
COc1ccc2oc(C)c(C(N)=O)c2c1 | 5.21 ± 2.3
CC(C)Cc1ccc(C(C)C(=O)O)cc1 (stereo not given) | 2.3 ± 5
O=C(NCCc1c[nH]c2ccccc12)OCCSS(=O)(=O)O | 0.55 ± 1.4
CC(C)C1CC(CCNCc2ccc(N(C)C)cc2)(c2ccccc2)CCO1 (stereo not given) | -4.73 ± 11
O=C(O)c1ccc(C(=O)C(=O)c2ccccc2)cc1 | -6.47 ± 15
CC1/C(=C\c2ccc(Cl)cc2)C(=O)C2CC1C2(C)C (stereo not given) | 3.76 ± 2.7
C[C@@H]1C[C@H]2[C@@H]3C[C@H](F)C4=CC(=O)C=C[C@]4(C)[C@@]3(F)[C@@H](O)C[C@]2(C)[C@@]1(O)C(=O)COC(=O)C(C)(C)C | -29.5 ± 1.7
CC(=O)[C@@]1(O)CC[C@H]2[C@@H]3C[C@H](C)C4=CC(=O)CC[C@]4(C)[C@H]3CC[C@@]21C | -15.7 ± 2.4
CCNC(=O)c1c(N)sc2c1CCCCC2 | 2.16 ± 2.4
Cc1ccc(C(=O)NC(=S)NCCCN2CCOCC2)cc1 | 8.31 ± 1.3
Cn1nc(-c2ccccn2)nc2c(=O)n(C)c(=O)nc1-2 | -19.1 ± 0.82
Cc1ccc2c(c1)c(=O)c1c3n2CCN(C(=O)CCl)C3CC1 (stereo not given) | -2.91 ± 2.5
COc1cc2cc(C(=O)O)[nH]c2c(OC)c1OC | 1.43 ± 0.11
O=C(Cc1ccc(Br)cc1)c1ccc(O)cc1O | 32.9 ± 18
CCOc1ccccc1C(=O)NCCC(=O)O | -1.43 ± 3.9
O=C1C(O)CC2c3ccccc3CC3(CCCC3)N12 (stereo not given) | 2.45 ± 2.2

SMILES | CD40L-induced NF-kB luciferase activity
C[C@@H]1C[C@H]2[C@@H]3CCC4=CC(=O)C=C[C@]4(C)[C@@]3(F)[C@@H](O)C[C@]2(C)[C@@]1(O)C(=O)COP(=O)(O)O | -2.27 ± 0.67
CC(=O)O[C@H]1C(=O)[C@@]2(C)[C@H]([C@H](OC(=O)c3ccccc3)[C@]3(O)C[C@H](OC(=O)[C@H](O)C(NC(=O)c4ccccc4)c4ccccc4)C(C)=C1C3(C)C)[C@]1(OC(C)=O)CO[C@@H]1C[C@@H]2O (stereo not given in full) | -33.4 ± 1.3
CCc1cc2c(=O)c(-c3ccc(F)cc3)c(C)oc2cc1OCC(=O)O | 1.94 ± 0.96
CC(=O)[C@@]1(O)CC[C@H]2[C@@H]3C[C@H](C)C4=CC(=O)C=C[C@]4(C)[C@@]3(F)[C@@H](O)C[C@@]21C | -27 ± 2.1
CCCC(=O)O[C@]1(C(=O)CO)CC[C@H]2[C@@H]3CCC4=CC(=O)CC[C@]4(C)[C@H]3[C@@H](O)C[C@@]21C | -31.6 ± 7.7
C[C@@H]1C[C@H]2[C@@H]3CCC4=CC(=O)C=C[C@]4(C)[C@@]3(F)[C@@H](O)C[C@]2(C)[C@H]1C(=O)CO | -31.39 ± 0.23
Cc1ccc(C(=O)COC(=O)c2cnccn2)cc1[N+](=O)[O-] | 0.896 ± 2.4
O=c1c2ccccc2nc2n1-c1ccccc1CCC2 | -5.01 ± 3.7
O=c1ccn([C@@H]2O[C@H](CO)[C@@H](O)[C@H]2O)c(=O)[nH]1 | -6.55 ± 1.5
COc1ccc(OCc2cccc(C(=O)NN)c2)cc1 | -59.1 ± 2.2
C[C@]12CCC(=O)C=C1CC[C@@H]1[C@@H]2CC[C@@]2(C)[C@H]1CC[C@]2(O)C(=O)CO | -8.87 ± 3.8
Cc1ccc2c(c1)C(CCN)C(=O)N2Cc1ccccc1 (stereo not given) | 1.33 ± 2
COc1cc(C2CC(=O)NC3=C2C(=O)CC(C)(C)C3)ccc1O (stereo not given) | 7.59 ± 2.5
O=C1C=CC(=O)C(C2=C3C(=O)N(CCc4ccccc4)CC(=O)N3CCC2)=C1 | -42.7 ± 2.4
COc1cc(C(=O)NCCc2c[nH]c3ccccc23)ccc1OCc1c(C)noc1C | 2.18 ± 3.7
CC1CCCC(C)N1NC(=O)c1ccc(Cl)c(S(N)(=O)=O)c1 (stereo not given) | 4.34 ± 1.3
O=C(/C=C/c1ccc2c(c1)OCCCO2)c1ccc2ccccc2c1O | 44.2 ± 0.67
CCC(C)NCCOCCOc1ccc(Cl)c2ccccc12 (stereo not given) | -3.83 ± 0.8
CC(C(=O)O)c1ccc(-c2ccccc2)c(F)c1 (stereo not given) | 2.04 ± 0.53
CC[C@]1(O)C[C@@H]2CN(CCc3c([nH]c4ccccc34)[C@@](C(=O)OC)(c3cc4c(cc3OC)N(C)[C@H]3[C@@](O)(C(=O)OC)[C@H](OC(C)=O)[C@]5(CC)C=CCN6CC[C@]43[C@@H]65)C2)C1 | -54.7 ± 1.7
COc1ccc(C2N3CC4(C)CN2CC(C)(C3)C4)cc1OC (stereo not given) | -1.8 ± 1.9
COc1ccc2[nH]c(=O)c(CN(C(=O)c3ccco3)C(C)C)cc2c1 | 0.241 ± 0.71
C(=C\c1ccc2ccccc2n1)/c1ccccc1 | -56 ± 3.4
CC(C)CC(=O)OC1C(N2CCOCC2)c2c(ccc(/C=C/C(=O)N3CCOCC3)c2O)OC1(C)C (stereo not given) | -1.24 ± 1.2
CC(=O)[C@H]1CC[C@H]2[C@@H]3CCC4=CC(=O)CC[C@]4(C)[C@H]3[C@H](O)C[C@]12C | -10.6 ± 14
CCCCC[C@H](O)/C=C/[C@@H]1[C@@H](C/C=C\CCCC(=O)O)[C@@H](O)C[C@H]1O | -2.36 ± 2.1
CC(=O)OCC(=O)[C@@]1(O)CC[C@H]2[C@@H]3CCC4=CC(=O)C=C[C@]4(C)[C@H]3[C@@H](O)C[C@@]21C | -43.8 ± 2.2
